This note sets out measurements from PubChem BioAssay AID686978 (National Center for Advancing Translational Sciences (NCATS), 2013).

The whole screen tested about 420,000 compounds, of which about 64,000 (15%) were called active. Inconclusive results (about 27%) are left out. Calls come from the whole dose curve; as a rule, active = well fitted inhibition curve with a large enough effect; inconclusive = small, poorly fitted or top-dose-only effect; inactive = flat fitted curve, though single readings scatter. A selection follows. A call without a number means that no potency is given here.
Potency is the fitted concentration of half-maximal effect.

The assay in a line: qHTS for Inhibitors of human tyrosyl-DNA phosphodiesterase 1 (TDP1): qHTS in cells in absence of CPT. Note: nearly all actives have a fitted effect of over 55% in size. To be noted: DT40 Tdp1-/- hTDP1 cells, no CPT, ATP luminescence, 48 h; activity change, negative = growth inhibition: at 46.2 µM (top of the series). In a few lines: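 Chicken DT40 Tdp1-/- cells stably complemented with human TDP1 were seeded at 400 cells/well with DMSO in place of 20 nM camptothecin. After compound pinning, cells grew at least 48 hr at 37 °C; viability read by CellTiter-Glo luminescence.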
In general terms: In qHTS, concentration-response curves come from the screen itself.
Consider `COc1ccc(CNC(=O)CN(Cc2ccccc2Cl)C(=O)c2csnn2)cc1`, for which the Potency entry is “inactive”.

On to `COCC1CCN(C(=O)CCc2nnc(C3(c4ccc(Cl)cc4)CCC3)o2)C1` (stereo not given), for which the Potency entry was “inactive”.

Regarding `Cc1cccc2c(=O)n3c(nc12)CCCCC3`, the Potency entry was “inactive”.

Consider `O=C(CN1C(=O)NC2(CCCCCCC2)C1=O)NCc1ccc(F)cc1`, for which the Potency entry was “inactive”.

Turning to `Cc1nc2ccccc2c(-c2ccccc2)c1C(=O)c1ccccc1`, the Potency entry is “inactive”.

For `O=C(NC1CCCCC1)n1c(=O)oc2cc(S(=O)(=O)N3CCCCC3)ccc21`, the Potency entry was “inactive”.

With `O=C(c1ncn2c1c(=O)[nH]c1ccccc12)N1CCc2ccccc2C1`, the Potency entry was “inactive”.

For `O=C(O)CCC(=O)Nc1ccc(OCC2CCCO2)cc1` (stereo not given), the Potency entry was “inactive”.

With `COc1cccc(C(=O)Nc2ccc3nc4n(c(=O)c3c2)CCCCC4)c1`, the Potency is 20.6 µM (active).

Turning to `c1ccc2c(C[n+]3csc4ccccc43)cccc2c1`, the Potency was 0.82 µM (active).

For the compound `CCCCn1nnnc1NCc1cc(OC)c(OC)c(OC)c1`, the Potency entry was “inactive”.

As for `CCOC(=O)C1=CN(Cc2ccc(Br)cc2)S(=O)(=O)NC1C` (stereo not given), the Potency entry is “inactive”.

On to `O=C(O)C1=C[C@H](c2cccs2)C[C@H](OCCCCO)O1`, for which the Potency result was “inactive”.

Turning to `O=C(CCn1nnc2ccccc21)OCC(=O)c1ccc([N+](=O)[O-])cc1`, the Potency entry is “inactive”.

Regarding `Cc1ccc(-c2cc(=O)c3ccc(F)cc3[nH]2)cc1`, the Potency is 13 µM (active).

`CC(=O)Nc1c2c(nn1-c1cccc(C)c1)CSC2`: the Potency entry is “inactive”.

As to `O=C1NC(=O)C2C1C(c1ccc([N+](=O)[O-])cc1)=NN2Cc1ccccc1` (stereo not given), the Potency entry was “inactive”.

For the compound `Cc1ccccc1OCC(=O)NNC(=O)c1cc(S(=O)(=O)N(C)C)ccc1N1CCCC1`, the Potency result was “inactive”.

For `CCOC(=O)CSc1nnc(CNc2ccc(F)cc2)o1`, the Potency entry was “inactive”.

Consider `COC(=O)/C(=C1\Oc2ccc(C(C)(C)C)cc2S1)C(F)(F)F`, for which the Potency entry was “inactive”.

Turning to `COc1cccc(-n2cc3c(c2-c2ccccc2)c(=O)n(C)c(=O)n3C)c1`, the Potency was 11.6 µM (active).

Regarding `COc1cccc(C(=O)N2CCCC(CCC(=O)NCc3ccc(F)c(F)c3)C2)c1` (stereo not given), the Potency result was “inactive”.

Take `COc1ccc(S(=O)(=O)N(C)CC(=O)NCCCN2CCOCC2)cc1Cl`: the Potency entry is “inactive”.

Regarding `COc1ccc2oc(C(=O)NCc3ccco3)c(C)c2c1`, the Potency entry is “inactive”.

`Cc1c(C)n2c(SCC(=O)NC3CCCC3)nnc2[nH]c1=O`: the Potency result was “inactive”.

Take `COc1ccc(C(=O)Oc2cc(/C=N/NS(=O)(=O)c3ccc(C)cc3)ccc2OC)cc1`: the Potency result was “inactive”.

For the compound `COC(=O)C(C)Oc1ccc2c(-c3cccc([N+](=O)[O-])c3)cc(=O)oc2c1` (stereo not given), the Potency entry was “inactive”.

Take `CC(=O)c1c(-c2ccccc2)c2ccccc2[nH]c1=O`: the Potency entry was “inactive”.

Take `CCOC(=O)c1cc(NC(=O)c2cccnc2)cc(C(=O)OCC)c1`: the Potency result was “inactive”.

As to `O=C(c1cccc(C(=O)N2CCc3ccccc32)n1)N1CCc2ccccc21`, the Potency result is “inactive”.

Take `O=C(NCc1cn2ccsc2n1)Nc1cccc(Cl)c1`: the Potency result is “inactive”.

In the case of `N/C(=N\S(=O)(=O)c1ccc(Cl)cc1)N1CCOCC1`, the Potency result is “inactive”.

In the case of `C=C1C(=O)C23C(O)C1CCC2[C@]12COC3(O)C(O)C1C(C)(C)CC[C@H]2O` (stereo not given in full), the Potency is 6.51 µM (active).

For the compound `CC(CC(=O)Nc1ccc(F)cc1F)S(=O)(=O)c1ccc2c(c1)NC(=O)CO2` (stereo not given), the Potency entry is “inactive”.

With `COC(=O)C1C(=O)NCC1c1ccc(C)cc1` (stereo not given), the Potency result was “inactive”.

For the compound `COc1ccc(S(=O)(=O)N2CCN(C(=O)N(C)C)C2C)cc1` (stereo not given), the Potency entry is “inactive”.

Consider `COc1ccc(C(C#N)Nc2ccccc2C)cc1` (stereo not given), for which the Potency entry is “inactive”.

Regarding `O=C1C(=O)N(CCN2CCOCC2)C(c2cccc(Cl)c2)/C1=C(/O)c1ccc2c(c1)OCO2` (stereo not given), the Potency result is “inactive”.

Consider `Cc1ccnc(NC(=O)CCCOc2ccccc2)c1`, for which the Potency result is “inactive”.

For `COc1ccccc1CNC(=O)c1ccc(NC(=O)N2CC(C)Sc3ccccc32)cc1` (stereo not given), the Potency was 23.1 µM (active).

`Cc1ccc(C(=O)N2CCc3cc(CNC(=O)c4ccc(Br)cc4)ccc32)cc1`: the Potency is 14.6 µM (active).

Take `O=C(CN1C(=O)NC2(CCCCCC2)C1=O)NC1CC1`: the Potency entry was “inactive”.

Consider `COc1ccccc1C(=O)COC(=O)CNS(=O)(=O)c1ccc(NC(C)=O)cc1`, for which the Potency entry was “inactive”.

On to `COc1cccc(-n2c(SCC(=O)NC3CCCCC3)nc3n[nH]c(C)c3c2=N)c1`, for which the Potency was 18.4 µM (active).

For `COc1ccc(NC(=O)CN(C)C(=O)c2ccc(COc3ccccc3)o2)cc1`, the Potency result is “inactive”.

Turning to `COc1ccc(NC(=O)c2sc3nc[nH]c(=O)c3c2C)cc1`, the Potency entry was “inactive”.

For `N#Cc1cc([N+](=O)[O-])ccc1NCC1CCCO1` (stereo not given), the Potency result was “inactive”.

Consider `Cc1ccc(C(=O)NCC(=O)O)s1`, for which the Potency entry is “inactive”.

For the compound `Cc1cc(C)n(-c2cc(Oc3ccccc3)ncn2)n1`, the Potency entry was “inactive”.

`Cc1cccn2c(CN(C)C3CCCc4ccccc43)c(C(=O)N3CCOCC3)nc12` (stereo not given): the Potency is 18.4 µM (active).

As to `COc1ccc(-c2sc3ccc(OC)cc3c2C#Cc2ccccn2)cc1`, the Potency was 18.4 µM (active).

As for `Cc1oc2ccc(O)c(CN3CCCCC3)c2c1C(=O)Nc1cccc(C(F)(F)F)c1`, the Potency is 23.1 µM (active).

On to `C[C@H](NC(=O)c1ccccc1)C(=O)OCC(=O)c1c[nH]c2ccccc12`, for which the Potency entry was “inactive”.

Regarding `C=CCn1c(SCc2ccc(Cl)c(Cl)c2)nnc1C(CO)NC(=O)c1ccc(OC)cc1` (stereo not given), the Potency was 20.6 µM (active).

Turning to `Cc1ccc(NC(=O)N2CCC(C(=O)NCc3ccc(F)cc3)CC2)cc1`, the Potency entry was “inactive”.

In the case of `COc1ccc(-c2nc(SCC(=O)N3CCCC3)n[nH]2)cc1`, the Potency entry is “inactive”.

Take `Cc1ccc(C(=O)NC2CCN(C(=O)Nc3ccccc3Cl)CC2)cc1`: the Potency result is “inactive”.

As for `CC(C)C(c1nnnn1Cc1ccccc1)N1CCC(C(N)=O)CC1` (stereo not given), the Potency entry is “inactive”.

With `COCCNC(=S)N(Cc1cccnc1)Cc1ccc(OC)c(OC)c1`, the Potency entry is “inactive”.

In the case of `CC1C(c2ccccc2)=[N+]([O-])C2(CCCC2)N1O` (stereo not given), the Potency entry is “inactive”.

For the compound `CCOC(=O)c1c(N)n(-c2cccc(C)c2C)c2nc3ccccc3nc12`, the Potency result is “inactive”.

Regarding `O=c1oc2ccccc2cc1-c1csc(Nc2ccc(O)cc2)n1`, the Potency was 8.2 µM (active).

With `CCOC(=O)N1CCN(C(=O)C(C)NC(=O)c2ccco2)CC1` (stereo not given), the Potency entry was “inactive”.

In the case of `O=C(COc1ccc(-n2cnnn2)cc1)Nc1ccccc1Cl`, the Potency result was “inactive”.

As to `CC(NC(=O)COc1ccc(-c2ccccc2)cc1)C1CCCO1` (stereo not given), the Potency is 11.6 µM (active).

Regarding `O=C(CSCc1c(F)cccc1Cl)NCC1CCCO1` (stereo not given), the Potency entry is “inactive”.

For the compound `CC(Sc1nc(-c2ccccc2)cc(C(F)(F)F)n1)C(=O)Nc1ccc2c(c1)OCO2` (stereo not given), the Potency result was “inactive”.

`COc1ccc2nc(Nc3nc4cc5c(cc4s3)OCCO5)sc2c1`: the Potency entry is “inactive”.

With `CCOCCCNC(=O)c1cn(CC(C)C)c(=O)c2c1c1ccccc1n2C`, the Potency entry was “inactive”.

In the case of `Cc1cc(N2CCCC2=O)cc(C)c1S(N)(=O)=O`, the Potency result is “inactive”.

As to `CCCN1CC=C2C(C#N)=C(N)C(C#N)(C#N)C(c3cc(OC)ccc3OC)C2C1` (stereo not given), the Potency result was “inactive”.

With `O=C(NCC(=O)N(CC1CCCO1)C(C(=O)NC1CCCCC1)c1ccccc1)c1ccco1` (stereo not given), the Potency result is “inactive”.

Take `COc1ccccc1-n1nnnc1S(=O)(=O)Cc1ccc(Cl)cc1`: the Potency was 6.51 µM (active).

With `CN(c1ccccn1)c1ncnc2[nH]ncc12`, the Potency entry is “inactive”.

Consider `Cc1c(Cl)c([N+](=O)[O-])nn1Cc1ccc(C(=O)N/N=C\c2cc(Cl)ccc2O)o1`, for which the Potency was 4.61 µM (active).

For `CCNS(=O)(=O)c1ccc(NC(=O)CSc2nc(-c3ccco3)cc(C(F)(F)F)n2)cc1`, the Potency was 7.31 µM (active).

Consider `CCCc1cc(=O)oc2c(C)c(OC(C)C(=O)NCC(O)c3ccccc3)ccc12` (stereo not given), for which the Potency result was “inactive”.

In the case of `Cc1nn(CC(=O)NCCc2ccccc2)c(=O)c2cc3occc3n12`, the Potency entry is “inactive”.

Consider `NC(=O)c1oc2ccccc2c1NC(=O)Cc1ccccc1`, for which the Potency entry is “inactive”.

As to `Cc1nnc(SCC(N)=O)n1CC1CCCO1` (stereo not given), the Potency result is “inactive”.

As for `O=C(NCCCn1ccnc1)Nc1ccc(Cl)cc1Cl`, the Potency entry was “inactive”.

For the compound `CN1CCC(OC(=O)COc2ccc(Cl)cc2Cl)CC1`, the Potency entry was “inactive”.

As to `O=C(NC(c1ccc(Cl)cc1)c1cnccn1)C1CCN(Cc2ccc(Cl)cc2)CC1` (stereo not given), the Potency is 20.6 µM (active).

In the case of `CCN(CC)C(=O)c1ccc(O)c(OC)c1`, the Potency entry was “inactive”.

For the compound `O=S(=O)(NC1CCCC1)c1ccc(-n2cnnn2)cc1`, the Potency entry was “inactive”.

In the case of `CN(Cc1cccc2ncccc12)C(=O)CC1C(=O)NCCN1Cc1ccc(F)cc1` (stereo not given), the Potency entry was “inactive”.

On to `CCOc1cc(/C=N/NC(=O)CN2CCCCC2)ccc1O`, for which the Potency result is “inactive”.

For `CC(C)(C)C(=O)Nc1c(Br)c(C2CC2)nn1-c1ccccc1`, the Potency result was “inactive”.

Take `COc1cccc(CNC(=O)CCc2nc(-c3ccc(C)cc3)no2)c1`: the Potency entry was “inactive”.

For `CCc1ccccc1NC(=O)NCCN1CCCCC1`, the Potency entry was “inactive”.

Regarding `CCC(C(=O)NC1CCCC1)N(C(=O)c1snc(C(N)=O)c1N)c1ccc2c(c1)OCCO2` (stereo not given), the Potency entry is “inactive”.

Turning to `CC1=C(C(N)=O)C(c2sccc2C)n2nnnc2N1` (stereo not given), the Potency result is “inactive”.

As for `Cc1cc(OC(=O)c2ccc(Cl)cc2)cc(=O)n1C`, the Potency result is “inactive”.

Regarding `Cc1cccc(-n2ncc3c(=O)[nH]c(SCC(=O)Nc4cc(C)on4)nc32)c1`, the Potency entry was “inactive”.

Regarding `CCOC(=O)CSc1nc2c(c(=O)n(Cc3ccccc3Cl)c(=O)n2C)n1C`, the Potency result was “inactive”.

As for `COc1ccc(N(CC(=O)NC(C)(C)C)C(=O)c2ccco2)cc1`, the Potency result is “inactive”.

With `COc1cccc(-n2c(=O)c3c(C)c(C(=O)N(C)C)sc3n(CC(=O)NCCc3ccc(OC)c(OC)c3)c2=O)c1`, the Potency result is “inactive”.

On to `COc1ccc2oc(=O)c(C(=O)N3CCCc4ccccc43)cc2c1`, for which the Potency entry was “inactive”.

As for `Cc1nc(-c2ccc(Cl)cc2)sc1C1(C)CC(c2ccccc2F)=NO1` (stereo not given), the Potency entry is “inactive”.

As for `O=C(O)CCn1c(Cc2ccccc2)nc2ccccc21`, the Potency entry was “inactive”.
